Hit rate of the full screen: of about 330,000 compounds, about 1,100 (0.33%) were called active.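 Rule for the calls: active = inhibition above about 40% at 20 µM (limit read from the data); inactive = the rest.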 The list comes from a sample in which actives are over-represented; it also holds similar structures and randomly drawn compounds.

Sequence of Apelin receptor (Homo sapiens) (P35414 whole entry, looked up): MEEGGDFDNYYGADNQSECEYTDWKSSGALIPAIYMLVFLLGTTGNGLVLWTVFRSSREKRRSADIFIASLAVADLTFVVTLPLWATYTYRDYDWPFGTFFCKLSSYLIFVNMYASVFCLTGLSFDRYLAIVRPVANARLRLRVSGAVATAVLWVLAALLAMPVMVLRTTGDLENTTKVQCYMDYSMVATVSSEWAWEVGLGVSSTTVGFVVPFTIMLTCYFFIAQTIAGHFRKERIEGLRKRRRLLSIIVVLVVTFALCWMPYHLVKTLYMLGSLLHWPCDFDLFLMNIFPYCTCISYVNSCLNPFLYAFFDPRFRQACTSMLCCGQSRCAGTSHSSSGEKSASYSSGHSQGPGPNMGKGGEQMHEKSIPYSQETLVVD

The assay concerns the target Apelin receptor (Homo sapiens) (UniProt P35414). The experiment in a line: antagonists of human apelin receptor APJ, primary screen, CHO-K1 cells, beta-arrestin complementation, luminescence (AID 2521).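 Note: cells challenged with 10 nM apelin-13 agonist together with compound; plate controls were apelin-13 plus DMSO wells for no effect and DMSO wells lacking apelin-13 for full effect.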 The conditions noted are these: at 20 µM, hits give high values.
As usually defined, the inhibition is the relative decrease from the control value, in per cent. `CNC(=O)Nc1cc(C(C)(C)C)no1`: the inhibition was 8.23% (inactive).
The result for `CC(C)OC(=O)CN1C(=O)C(=O)c2ccccc21` reads 103% (active); that for `Clc1ccc(Cn2ncc3c(NCc4cccnc4)ncnc32)cc1`, -0.393% (inactive).
The result for `CC(C)(C)OC(=O)C[C@@H]1C/C=C\C[C@@H](CC(=O)NCCO)C(=O)N[C@H](Cc2c[nH]c3ccccc23)COC1=O` reads 0.599% (inactive).
With `CCOC(=O)CCNC(=O)N1CCCC(C(=O)c2ccccc2SC)C1` (configuration not stated), the inhibition is -13.5% (inactive).
The result for `Cc1ccc(SC(C)C(=O)NCc2ccc(F)cc2)cc1` (configuration not stated) reads 16.8% (inactive).
The result for `COC(=O)c1ccc(NCC(=O)c2ccccc2)cc1` reads 72.4% (active).
The result for `O=S(=O)(NCCc1ccc(F)cc1)c1cccc2cccnc12` reads 9.75% (inactive).
As for `c1ccc(Cc2nn3c(Cn4cnc5ccccc54)nnc3s2)cc1`, the inhibition was 7.67% (inactive).
For the molecule `COC(=O)c1sccc1NC(=S)Nc1ccc(C)cc1`, the inhibition was -10.8% (inactive).
The result for `CN1/C(=c2/s/c(=C3/C(=O)N(c4ccccc4)NC3=Nc3ccccc3)n(C)c2=O)C(C)(C)c2ccccc21` reads 40.6% (active); that for `C=CCOc1ccc(/C=C/C(=O)OCC(=O)NC2CCCCCC2)cc1`, -9.63% (inactive); that for `COC(=O)c1ccc(NCC(=O)N2CCCCCC2)cc1`, -5.46% (inactive).
The result for `O=C(NC1CCCCC1)C1CCC(CNS(=O)(=O)c2ccccc2)CC1` (configuration not stated) reads -0.098% (inactive); that for `CCOC(=O)C1=C(NC(=S)NC(=O)c2ccccc2)c2ccccc2CC1(C)C`, -12.1% (inactive).
The result for `Cn1cnc2c1c(=O)n(Cc1c(Cl)cccc1Cl)c(=O)n2C` reads -5.54% (inactive); that for `O=c1ccc2c(-c3ccccc3S(=O)(=O)O)c3ccc(O)c(O)c3oc-2c1O`, 49.3% (active).
For `O=C(NCCS(=O)(=O)NCc1ccc(Cl)cc1)c1ccccc1`, the inhibition is -4.12% (inactive).
The result for `CC(OC(=O)CN1C(=O)c2ccccc2C1=O)C(=O)c1ccccc1` (configuration not stated) reads 23% (inactive); that for `C/C(=N\NC(=O)c1ccccc1F)c1ccccn1`, 57.1% (active); that for `COc1ccc(CCC(=O)c2ccc(OC)cc2)cc1`, -11.9% (inactive).
The result for `Cc1cccc(NC(=S)Nc2ccc(Cl)c(Cl)c2)c1` reads 9.23% (inactive).
With `CCOC(=O)CN1C(=O)C(=O)c2cc(C)ccc21`, the inhibition is -0.658% (inactive).
The result for `Cc1cc2c(c(=O)n1C)C(C(C)C)C(C#N)=C(N)O2` (configuration not stated) reads -2.07% (inactive); that for `O=C(O)C1CCCN(CCC=C(c2ccccc2)c2ccccc2)C1` (configuration not stated), 6.7% (inactive); that for `COc1ccccc1OC(C)C(=O)Nc1ccc(S(=O)(=O)Nc2nccs2)cc1` (configuration not stated), 5.98% (inactive).
The result for `Cc1cnc(NC(=O)c2ccccn2)s1` reads 9.6% (inactive).

(Values after PubChem BioAssay AID2521 (Sanford-Burnham Center for Chemical Genomics, 2010).)
